From PubChem BioAssay (Tox21)
Values joined by “and” are separate entries in the source; they are usually repeats but may differ in a detail not shown here. Equal values may be shown once. Records with an inconclusive call do not appear. Where a call stands in place of a potency, no number is given. Active and inactive are the calls of the source. Unless noted, the call rests on the fitted dose curve; in most records, active means well fitted curve in the direction sought with a large enough effect in the repeat runs; inconclusive means weak or mixed curves; inactive means no such curve, though single readings can be large; an effect the other way counts as inactive or inconclusive.

Tests used:
[1] = target: Aryl hydrocarbon receptor (Homo sapiens) (UniProt P35869); test: qHTS assay to identify small molecule that activate the aryl hydrocarbon receptor (AhR) signaling pathway (AID 743085); further: nearly all actives have a fitted effect of over 15% in size; further: potency means the concentration at half of the fitted maximal effect;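 on activation: HG2L7.5c1 human HepG2 liver cells with stably integrated DRE-driven firefly reporter; series mostly up to about 70 µM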
Chain of Aryl hydrocarbon receptor (Homo sapiens) (P35869 whole entry, looked up): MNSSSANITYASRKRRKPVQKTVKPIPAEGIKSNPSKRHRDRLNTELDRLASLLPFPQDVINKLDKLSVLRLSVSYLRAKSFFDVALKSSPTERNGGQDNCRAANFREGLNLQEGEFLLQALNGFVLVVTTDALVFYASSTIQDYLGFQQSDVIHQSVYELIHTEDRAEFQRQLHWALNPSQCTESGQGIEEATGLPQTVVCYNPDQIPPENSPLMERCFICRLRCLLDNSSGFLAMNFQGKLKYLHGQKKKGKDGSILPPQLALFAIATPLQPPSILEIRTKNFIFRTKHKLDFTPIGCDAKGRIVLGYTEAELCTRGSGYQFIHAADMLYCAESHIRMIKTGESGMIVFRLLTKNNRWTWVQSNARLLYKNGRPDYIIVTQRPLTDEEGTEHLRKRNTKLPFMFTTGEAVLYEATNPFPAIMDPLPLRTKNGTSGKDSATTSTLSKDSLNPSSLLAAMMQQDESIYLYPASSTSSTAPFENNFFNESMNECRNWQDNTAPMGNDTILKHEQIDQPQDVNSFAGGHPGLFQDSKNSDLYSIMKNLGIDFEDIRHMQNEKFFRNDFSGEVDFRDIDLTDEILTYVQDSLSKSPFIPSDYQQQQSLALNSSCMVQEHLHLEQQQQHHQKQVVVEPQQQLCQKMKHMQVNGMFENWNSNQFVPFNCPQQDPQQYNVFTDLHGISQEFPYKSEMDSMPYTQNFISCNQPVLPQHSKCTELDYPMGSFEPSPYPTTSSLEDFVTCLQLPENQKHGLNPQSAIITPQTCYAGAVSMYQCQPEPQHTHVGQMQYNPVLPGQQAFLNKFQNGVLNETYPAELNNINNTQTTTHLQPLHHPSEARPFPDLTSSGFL
In short: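 Reporter assay in engineered HepG2 line HG2L7.5c1, whose plasmid carries twenty dioxin responsive elements upstream of firefly luciferase. Treatment lasted 24 h at 37C; ONE-Glo luminescence gauged induction.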

[2] = qHTS assay to identify small molecule that activate the aryl hydrocarbon receptor (AhR) signaling pathway - cell viability counter screen (AID 743086);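 further: HepG2 liver cells carrying the AhR DRE luciferase reporter; series mostly up to about 70 µM; nearly all actives have a fitted effect of over 45% in size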
In short: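 HepG2-AhR-luc (HG2L7.5c1) cells, 4000/well, treated 24 h at 37 C with compound; viability measured as CellTiter-Fluor fluorescence after 30 min in the same wells as the luciferase read.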

[3] = target: Peroxisome proliferator-activated receptor gamma (Homo sapiens) (UniProt P37231); test: qHTS assay to identify small molecule agonists of the peroxisome proliferator-activated receptor gamma (PPARg) signaling pathway (AID 743094; active means well fitted activation curve with a large enough effect in the signal ratio in the repeat runs, not every such curve was filed as active; the % refers to the signal ratio)
Chain of Peroxisome proliferator-activated receptor gamma (Homo sapiens) (P37231 whole entry, looked up): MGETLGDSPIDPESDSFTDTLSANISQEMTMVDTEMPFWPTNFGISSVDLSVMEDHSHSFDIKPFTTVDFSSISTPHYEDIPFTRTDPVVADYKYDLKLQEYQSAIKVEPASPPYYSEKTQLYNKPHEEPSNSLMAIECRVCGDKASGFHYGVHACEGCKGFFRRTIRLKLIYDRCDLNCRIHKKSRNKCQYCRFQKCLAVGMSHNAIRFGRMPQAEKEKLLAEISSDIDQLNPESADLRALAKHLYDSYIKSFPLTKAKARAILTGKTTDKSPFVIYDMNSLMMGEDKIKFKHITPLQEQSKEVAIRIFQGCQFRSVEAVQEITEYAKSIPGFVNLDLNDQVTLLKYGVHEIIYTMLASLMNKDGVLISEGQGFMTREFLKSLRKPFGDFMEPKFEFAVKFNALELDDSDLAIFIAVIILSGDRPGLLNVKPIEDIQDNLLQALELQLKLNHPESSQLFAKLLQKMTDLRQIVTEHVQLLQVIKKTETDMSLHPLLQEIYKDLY
In short: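 GeneBLAzer PPARg UAS-bla HEK293H cells were plated, rested 5 h, then exposed to compounds for 17 h at 37C. Beta-lactamase activity was read by LiveBLAzer B/G FRET substrate fluorescence after 1 h at room temperature.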

[4] = qHTS assay to identify small molecule antagonists of the peroxisome proliferator-activated receptor gamma (PPARg) signaling pathway - cell viability counter screen (AID 743194); further: nearly all actives have a fitted effect of over 55% in size
In short: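 Cytotoxicity counter screen in PPARg-bla HEK293H cells, same wells as reporter assay. Compounds plus 50 nM rosiglitazone (final) for 17 h at 37 C, then viability read by CellTiter-Glo luminescence.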

[5] = qHTS assay for small molecule agonists of the antioxidant response element (ARE) signaling pathway (AID 743202; active means well fitted activation curve with a large enough effect in the signal ratio in the repeat runs, not every such curve was filed as active; the % refers to the signal ratio; further: potency means the concentration at half of the fitted maximal effect)
In short: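 Agonist mode reporter screen: HepG2 cells with ARE-controlled beta-lactamase are incubated with test compounds for 16 h at 37 C, and beta-lactamase activity is measured as fluorescence of cleaved B/G FRET substrate.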

[6] = qHTS assay for small molecule agonists of the antioxidant response element (ARE) signaling pathway - cell viability counter screen (AID 743203; calls by dose curve; further: nearly all actives have a fitted effect of over 55% in size)
In short: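 ARE-bla HepG2 cells were plated, rested 5 h at 37C/5% CO2, then exposed to compounds in DMSO for 16 h. Viability was read as CellTiter-Glo luminescence after 30 min at room temperature, in the same wells as the ARE screen.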

[7] = qHTS assay for small molecule activators of the heat shock response signaling pathway - cell viability counter screen (AID 743209); further: nearly all actives have a fitted effect of over 50% in size
In short: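 HSE-bla HeLa cells plated overnight, then exposed to Tox21 compounds (23 nL in DMSO) for 5 h at 37 C. After the bla reporter read, CellTiter-Glo was added in the same wells and luminescence read after 30 min at room temperature.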

[8] = qHTS assay for small molecule activators of the heat shock response signaling pathway (AID 743210; active means well fitted activation curve with a large enough effect in the signal ratio in the repeat runs, with a control signal flat, not every such curve was filed as active; the % refers to the signal ratio;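 further: HeLa cells with beta-lactamase reporter driven by heat shock elements; series mostly up to about 63 µM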)
In short: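 Quantitative high-throughput format using an engineered HeLa line in which heat shock response elements drive beta-lactamase; after 5 h with compound, cells received a B/G FRET substrate and fluorescence was read.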

[9] = qHTS assay to identify small molecule agonists of the peroxisome proliferator-activated receptor delta (PPARd) signaling pathway - cell viability counter screen (AID 743211); further: nearly all actives have a fitted effect of over 55% in size
In short: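 Multiplexed format: after the 2 h room-temperature LiveBLAzer B/G FRET step, CellTiter-Glo was added to the same wells. Luminescence after 30 min gave cell viability; compound exposure was 17 h at 37C.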

[10] = target: Peroxisome proliferator-activated receptor delta (Homo sapiens) (UniProt Q03181); test: qHTS assay to identify small molecule agonists of the peroxisome proliferator-activated receptor delta (PPARd) signaling pathway (AID 743212; calls by dose curve)
Chain of Peroxisome proliferator-activated receptor delta (Homo sapiens) (Q03181 whole entry, looked up): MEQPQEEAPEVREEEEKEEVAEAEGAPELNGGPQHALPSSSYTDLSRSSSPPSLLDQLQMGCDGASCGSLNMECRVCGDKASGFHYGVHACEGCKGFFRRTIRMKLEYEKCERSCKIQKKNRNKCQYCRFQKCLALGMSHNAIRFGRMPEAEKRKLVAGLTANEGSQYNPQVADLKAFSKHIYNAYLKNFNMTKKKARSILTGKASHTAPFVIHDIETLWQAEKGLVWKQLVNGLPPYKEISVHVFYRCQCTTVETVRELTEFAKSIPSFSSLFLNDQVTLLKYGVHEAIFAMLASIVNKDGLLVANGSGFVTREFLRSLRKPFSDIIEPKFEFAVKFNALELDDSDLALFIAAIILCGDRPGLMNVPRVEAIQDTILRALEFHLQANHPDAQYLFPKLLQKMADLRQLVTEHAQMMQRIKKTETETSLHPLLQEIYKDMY
In short: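 Quantitative high-throughput agonist screen in a HEK293H beta-lactamase reporter line under UAS control. Compounds in DMSO, at 37 C. Fluorescence read after 2 h with FRET substrate at room temperature.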

[11] = qHTS assay to identify small molecule antagonists of the peroxisome proliferator-activated receptor delta (PPARd) signaling pathway - cell viability counter screen (AID 743213); further: nearly all actives have a fitted effect of over 50% in size
In short: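 Luminescence from CellTiter-Glo, added after the bla read and incubated 30 min at room temperature, gives viability of HEK293H PPARd-bla cells exposed to compounds for 17 h at 37 C with 300 nM L165041.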

[12] = target: Peroxisome proliferator-activated receptor delta (Homo sapiens) (UniProt Q03181); test: qHTS assay to identify small molecule antagonists of the peroxisome proliferator-activated receptor delta (PPARd) signaling pathway (AID 743215; active means well fitted inhibition curve with a large enough effect in the signal ratio in the repeat runs, not every such curve was filed as active; the % refers to the signal ratio;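 further: cells stimulated with agonist L165041 at 300 nM final during compound exposure; series mostly up to about 62 µM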)
In short: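 PPARd-bla HEK293H cells (UAS-bla reporter) preincubated 5 h, then given compound plus 300 nM final L165041 agonist for 17 h at 37 C. Beta-lactamase activity read by LiveBLAzer B/G FRET substrate fluorescence after 2 h at room temperature.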

[13] = target: Bile acid receptor (Homo sapiens) (UniProt Q96RI1); test: qHTS assay to identify small molecule antagonists of the farnesoid-X-receptor (FXR) signaling pathway (AID 743217; active means well fitted inhibition curve with a large enough effect in the signal ratio in the repeat runs, not every such curve was filed as active; the % refers to the signal ratio)
Chain of Bile acid receptor (Homo sapiens) (Q96RI1 whole entry, looked up): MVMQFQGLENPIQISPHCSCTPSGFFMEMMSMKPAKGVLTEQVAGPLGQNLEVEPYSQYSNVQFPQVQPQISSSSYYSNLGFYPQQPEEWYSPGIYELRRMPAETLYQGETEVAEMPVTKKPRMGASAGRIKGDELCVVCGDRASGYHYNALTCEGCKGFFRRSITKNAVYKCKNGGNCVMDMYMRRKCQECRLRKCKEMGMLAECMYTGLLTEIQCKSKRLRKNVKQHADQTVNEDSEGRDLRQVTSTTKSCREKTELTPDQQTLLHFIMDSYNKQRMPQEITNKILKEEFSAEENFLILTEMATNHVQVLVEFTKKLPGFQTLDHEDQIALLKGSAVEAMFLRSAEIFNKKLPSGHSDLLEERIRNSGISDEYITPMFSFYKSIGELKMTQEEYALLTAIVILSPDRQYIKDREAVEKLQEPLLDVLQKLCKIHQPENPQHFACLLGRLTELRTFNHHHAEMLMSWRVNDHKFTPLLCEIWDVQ
In short: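 FXR-UAS-bla HEK 293T cells (beta-lactamase reporter) given compound plus chenodeoxycholic acid (50 uM final), 16 h at 37C. LiveBLAzer B/G FRET substrate added for 2 h at room temperature; fluorescence read.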

[14] = qHTS assay to identify small molecule agonists of the farnesoid-X-receptor (FXR) signaling pathway - cell viability counter screen (AID 743218); further: nearly all actives have a fitted effect of over 45% in size
In short: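 FXR-UAS-bla HEK 293T cells exposed to compounds for 16 h at 37C. Cytotoxicity read in the same wells by CellTiter-Glo luminescence after 30 min at room temperature, following the beta-lactamase FRET read.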

[15] = target: Bile acid receptor (Homo sapiens) (UniProt Q96RI1); test: qHTS assay to identify small molecule agonists of the farnesoid-X-receptor (FXR) signaling pathway (AID 743220; active means well fitted activation curve with a large enough effect in the signal ratio in the repeat runs, not every such curve was filed as active; the % refers to the signal ratio)
In short: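 Beta-lactamase reporter under UAS control in GeneBLAzer FXR HEK 293T cells (5000/well) measured with LiveBLAzer FRET substrate after 2 h at room temperature. Compound exposure lasted 16 h at 37C.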

[16] = target: Peroxisome proliferator-activated receptor gamma (Homo sapiens) (UniProt P37231); test: qHTS assay to identify small molecule antagonists of the peroxisome proliferator-activated receptor gamma (PPARg) signaling pathway (AID 743191; calls by dose curve; further: series mostly up to about 63 µM; nearly all actives have a fitted effect of over 30% in size)
In short: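 GeneBLAzer PPARg UAS-bla HEK293H cells, 5 h post-plating, exposed to compounds 17 h at 37C. LiveBLAzer B/G FRET substrate added for 1 h at room temperature; beta-lactamase reporter read by fluorescence intensity.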

[17] = target: Vitamin D3 receptor (Homo sapiens) (UniProt P11473); test: qHTS assay to identify small molecule agonists of the vitamin D receptor (VDR) signaling pathway (AID 743222; calls by dose curve)
Chain of Vitamin D3 receptor (Homo sapiens) (P11473 whole entry, looked up): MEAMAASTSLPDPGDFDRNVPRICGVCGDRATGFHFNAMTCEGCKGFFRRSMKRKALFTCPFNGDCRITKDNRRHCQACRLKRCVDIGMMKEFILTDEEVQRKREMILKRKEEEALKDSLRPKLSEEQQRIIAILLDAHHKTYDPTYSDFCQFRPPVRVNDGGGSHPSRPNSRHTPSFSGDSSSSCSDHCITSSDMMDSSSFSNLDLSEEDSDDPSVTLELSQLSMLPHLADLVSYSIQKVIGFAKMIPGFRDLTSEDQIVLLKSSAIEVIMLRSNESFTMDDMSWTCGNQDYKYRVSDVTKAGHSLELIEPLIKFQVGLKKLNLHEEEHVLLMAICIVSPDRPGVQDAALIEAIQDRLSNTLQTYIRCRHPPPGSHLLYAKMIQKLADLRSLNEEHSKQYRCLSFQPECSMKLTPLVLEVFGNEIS
In short: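 VDR-bla cells plated 4 h at 37 C, then exposed to compounds for 16 h at 37 C. Beta-lactamase reporter activity measured by fluorescence after 2 h room-temperature loading with LiveBLAzer B/G FRET substrate.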

[18] = target: Vitamin D3 receptor (Homo sapiens) (UniProt P11473); test: qHTS assay to identify small molecule antagonists of the vitamin D receptor (VDR) signaling pathway (AID 743223; active means well fitted inhibition curve with a large enough effect in the signal ratio in the repeat runs, not every such curve was filed as active; the % refers to the signal ratio)
In short: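 After VDR-bla cells are plated and left 4 h at 37C, DMSO-dissolved compounds and 3 nM (final) calcitriol agonist are added. Incubation continues 16 h at 37C; FRET beta-lactamase substrate then develops 2 h at room temperature.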

[19] = qHTS assay to identify small molecule agonists of the vitamin D receptor (VDR) signaling pathway - cell viability counter screen (AID 743224); further: series mostly up to about 63 µM; nearly all actives have a fitted effect of over 50% in size
In short: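 VDR-bla cells, 4 h after plating, exposed to compounds for 16 h at 37C; viability then read in the same wells as CellTiter-Glo luminescence after 30 min at room temperature, following the bla FRET read.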

[20] = qHTS assay to identify small molecule antagonists of the farnesoid-X-receptor (FXR) signaling pathway - cell viability counter screen (AID 743221; active means well fitted cell-killing curve with a large enough effect in the repeat runs, not every such curve was filed as active; further: nearly all actives have a fitted effect of over 50% in size)
In short: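 CellTiter-Glo, 30 min RT, luminescence; same wells as the LiveBLAzer FRET read. Cells: FXR-UAS-bla HEK 293T. Treatment: compound with chenodeoxycholic acid 50 uM final, 16 h at 37 C.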

Row | Structure (SMILES) | Potency [1] | outcome [2] | outcome [3] | outcome [4] | Potency [5] | outcome [6] | outcome [7] | outcome [8] | outcome [9] | outcome [10] | outcome [11] | Potency [12] | outcome [13] | outcome [14] | outcome [15] | Potency [16] | outcome [17] | outcome [18] | outcome [19] | outcome [20]
1 | Nc1ccc(Br)cc1 | 61 µM (active) and 21.7 µM (active) | inactive | inactive | inactive | inactive | inactive | inactive | inactive | inactive | inactive | inactive | inactive | inactive | inactive | inactive | – | – | – | – | –
2 | CCC[N+](=O)[O-] | inactive | inactive | inactive | – | inactive | inactive | inactive | – | inactive | inactive | inactive | inactive | inactive | inactive | inactive | inactive | inactive | inactive | inactive | –
3 | CCc1cccc(C)c1N(C(=O)CCl)C(C)COC (stereo not drawn) | inactive | inactive | – | – | 8.14 µM (active) and 19.3 µM (active) | inactive | inactive | – | inactive | – | inactive | – | – | inactive | – | – | inactive | inactive | inactive | inactive
4 | c1ccc(OP(Oc2ccccc2)Oc2ccccc2)cc1 | inactive | inactive | inactive | – | inactive | inactive | inactive | inactive | inactive | – | inactive | – | – | inactive | – | – | inactive | inactive | inactive | –
5 | O=c1[nH]c2ccccc2c(=O)o1 | inactive | inactive | inactive | – | inactive | inactive | inactive | inactive | inactive | inactive | inactive | inactive | inactive | inactive | inactive | – | inactive | inactive | inactive | –
6 | c1ccc2c(c1)Oc1ccccc1O2 | inactive | inactive | – | inactive | inactive | inactive | inactive | inactive | inactive | – | inactive | – | inactive | inactive | inactive | – | inactive | – | inactive | –
7 | CON(C)C(=O)Nc1ccc(Cl)c(Cl)c1 | 21.8 µM (active) and 27.3 µM (active) | inactive | inactive | – | inactive | inactive | inactive | inactive | inactive | inactive | – | inactive | – | inactive | – | – | inactive | inactive | inactive | inactive
8 | CCNc1nc(NC(C)C)nc(SC)n1 | inactive | inactive | inactive | – | inactive | inactive | inactive | inactive | inactive | inactive | inactive | inactive | – | inactive | – | – | inactive | inactive | inactive | inactive
9 | [N-]=[N+]=[N-] | – | inactive | inactive | – | – | inactive | inactive | inactive | inactive | inactive | inactive | inactive | – | inactive | – | – | inactive | inactive | inactive | –
10 | CC1OC(C)OC(C)O1 (stereo not drawn) | inactive | inactive | inactive | – | inactive | inactive | inactive | inactive | inactive | inactive | inactive | inactive | inactive | inactive | inactive | – | – | – | inactive | inactive
11 | Clc1ccccc1Cl | inactive | inactive | inactive | – | inactive | inactive | inactive | inactive | inactive | inactive | inactive | inactive | inactive | inactive | inactive | – | inactive | inactive | inactive | –
12 | CCCCCOC(=O)c1ccccc1C(=O)OCCCCC | inactive | inactive | inactive | – | inactive | inactive | inactive | – | inactive | – | inactive | – | – | inactive | – | – | inactive | inactive | inactive | –
13 | C=CCO | inactive | inactive | – | inactive | inactive | inactive | inactive | – | inactive | inactive | inactive | inactive | – | inactive | – | – | – | – | inactive | –
14 | COC(=O)NC(=S)Nc1ccccc1NC(=S)NC(=O)OC | – | inactive | inactive | – | – | inactive | inactive | – | inactive | inactive | inactive | inactive | inactive | inactive | inactive | inactive | inactive | inactive | inactive | inactive
15 | Clc1cccc(Cl)c1Cl | inactive | inactive | inactive | – | inactive | inactive | inactive | – | inactive | inactive | inactive | inactive | – | inactive | – | – | inactive | inactive | inactive | inactive
16 | COC(=O)NS(=O)(=O)c1ccc(N)cc1 | inactive | inactive | inactive | – | inactive | inactive | inactive | – | inactive | inactive | inactive | inactive | – | inactive | – | – | inactive | inactive | inactive | inactive
17 | O=C(NC(=O)c1c(F)cccc1F)Nc1cc(Cl)c(OC(F)(F)C(F)C(F)(F)F)cc1Cl (stereo not drawn) | inactive | inactive | inactive | – | – | inactive | inactive | – | inactive | – | inactive | – | inactive | inactive | inactive | – | inactive | inactive | inactive | inactive
18 | CC(NC(C)(C)C)C(=O)c1cccc(Cl)c1 (stereo not drawn) | inactive | inactive | – | inactive | inactive | inactive | inactive | – | inactive | – | inactive | – | – | inactive | – | – | inactive | inactive | inactive | –
19 | CCOC(=O)c1ccccc1C(=O)OCC | – | inactive | inactive | inactive | inactive | inactive | inactive | inactive | inactive | inactive | inactive | inactive | – | inactive | – | inactive | inactive | inactive | inactive | inactive
20 | OCCN(CCO)CCO | – | inactive | – | inactive | inactive | inactive | inactive | – | inactive | – | inactive | – | – | inactive | – | – | – | – | inactive | inactive
